The values below come from PubChem BioAssay (NCATS).

“And” between values parts separate entries of the source, which are not always exact repeats. Equal entries are not always repeated. Results filed as inconclusive are left out. The source made the active and inactive calls. The call rests on the fitted dose curve; in most records, active means well fitted inhibition curve with a large enough effect; inconclusive means small, poorly fitted or top-dose-only effect; inactive means flat fitted curve, though single readings scatter.
On the % scale 0 is the no-effect control and ±100 the full control effect; potency means the concentration at half of the fitted maximal effect.

In this assay the test system is NIH3T3. Put plainly: Cytotoxic Profiling of Annotated Libraries Using Quantitative High-Throughput Screening (AID 1296008). Further: nearly all actives have a fitted effect of over 60% in size. As to conditions: Five cell lines viability, CellTiter-Glo ATP luminescence, 48-72 h; max response: active compounds read low. The essentials:
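Cytotoxicity was measured as CellTiter-Glo ATP luminescence, read after 10 min at room temperature. Compound treatment of the cells lasted 48 or 72 hr at 37 degrees Celsius in a qHTS format.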
Background: In ATP-based viability assays light output follows the ATP content of the culture.
For the compound `C[C@@H]1C[C@H](C)CN(CCC(=O)Nc2ccc(Br)cc2)C1`, the max response is -17.9% (inactive).
Same read-out and setting: the figure for `O=[N+]([O-])c1cn2c(n1)OC[C@@H](OCc1ccc(-c3ccc(OC(F)(F)F)cc3)nc1)C2` is -0.0728% (inactive).
Same read-out and setting: for `C=C1CCC2[C@](C)(CCC[C@@]2(C)C=O)[C@H]1CC/C(C)=C/CO` (stereo not given in full) the value was 1.76% (inactive).
The same measure, in the same setting: for `COc1ccc(CCc2nc3cc(-c4c(C)noc4C)ccc3n2CC(C)N2CCOCC2)cc1Cl` (stereo not given) the value was -17.1% (inactive); for `O=C(NCC(=O)N1CCCC1)Nc1ccc2cnccc2c1`, -5.01% (inactive).
Turning to `C=C(C)C(=O)O[C@H]1[C@H]2C(=C)C(=O)O[C@@H]2/C=C(\CO)CC/C=C(/C=O)[C@@H]1O`, the max response was -6.9% (inactive).
Still for that read-out and setting: for `COc1c(C)cc(NC(=O)c2nn(Cc3ccc(F)cc3)c3c2CN(C(=O)c2ccc[nH]2)C[C@]3(C)C(N)=O)cc1C` the value was -14% (inactive).
With `Cc1[nH]c2ccccc2c1CCNCc1ccc(/C=C/C(=O)NO)cc1`, the Potency was 366 nM (active).
Consider `O=C(NC1CCC1)c1ccc(C#Cc2cccc(F)c2)nc1`, for which the max response is -25.1% (inactive).
On the same count and under the same terms, the figure for `COc1ccc(NC(=O)C2C[C@H](C)CC[C@H]2C(C)C)cc1` (stereo not given in full) is -6.73% (inactive).
In the case of `COc1cc(OC)c2c(=O)[nH]c(-c3cc(C)c(OCCO)c(C)c3)nc2c1`, the max response is -22% (inactive).
The same measure, in the same setting: for `CC1(C=O)CCCC2(C)C1CCC13CC(CO)C(CCC12)C3` (stereo not given) the value was -4.47% (inactive).
Same read-out and setting: for `COc1c2c(nc3occc13)C(CC=C(C)C)(OC)C(O)CC2` (stereo not given) the value was -1.61% (inactive); for `Cn1ncnc1[C@@H]1c2n[nH]c(=O)c3cc(F)cc(c23)N[C@H]1c1ccc(F)cc1`, -15% (inactive).
The same measure, in the same setting: for `O=C(O)c1cccc(-c2ccc(-c3cn(C(=O)N4CCCCC4Cc4ccccc4)nn3)cc2)c1` (stereo not given) the value was -1.06% (inactive).
Regarding `Cc1cccc(-c2[nH]ncc2-c2ccc(F)c(-c3cnn(CCO)c3)c2)n1`, the max response was -23.9% (inactive).
As to `CC1(C)CCC2(C(=O)OC3OC(COC4OC(CO)C(O)C(O)C4O)C(O)C(O)C3O)CCC3(C)C(=CCC4C5(C)CCC(OC6OCC(O)C(O)C6O)C(C)(C)C5CCC43C)C2C1O` (stereo not given), the max response is -18.4% (inactive).
Still for that read-out and setting: the figure for `CC(=O)O[C@@H]1[C@@H](O)[C@H](O[C@@H]2[C@@H](O)[C@@H](O)[C@H](O[C@H]3[C@H](O[C@H]4[C@H](O[C@H]5CC[C@@]6(C)C(CC[C@]7(C)C6CC=C6[C@@H]8CC(C)(C)CC[C@]8(C(=O)O)CC[C@]67C)[C@]5(C)CO)O[C@H](CO)[C@@H](O)[C@@H]4O)OC[C@@H](O)[C@@H]3O)O[C@H]2C)OC[C@H]1O` (stereo not given in full) is 3.03% (inactive).
Same read-out and setting: for `CN(C)CC#CCCC(=O)C(O)(c1ccccc1)C1CCC1` (stereo not given) the value was -1.12% (inactive).
Still for that read-out and setting: for `Cc1cn2c(n1)Cc1ccc(Cl)cc1C(c1ccc(N)cc1)=N2` the value was -15.7% (inactive); for `CC1(CO)CC(O)[C@]2(C(=O)O)CCC34CC3(C=CC3[C@]5(C)C(CC[C@]34C)C(C)(CO)[C@@H](O)[C@H](O)[C@@H]5O)C2C1` (stereo not given in full), -3.3% (inactive).
Regarding `CC(=O)O[C@H]1C[C@@](O)(C(C)C)[C@@H]2[C@@H](OC(=O)c3ccc(O)cc3)CC(C)=CC[C@@]12C`, the max response was -25.3% (inactive).
For `Cc1ccc(C(C)C)c(O[C@@H]2O[C@H](CO)[C@@H](O)[C@H](O)[C@H]2O)c1`, the max response is 2.1% (inactive).
For `O=C1Nc2ccccc2-c2nc3ccccc3c(=O)n2-c2c(O)cccc21`, the max response is 1.73% (inactive).
On to `COc1ccc(CN2CCN(CCCSc3cc(C(C)(C)C)c(O)c(C(C)(C)C)c3)CC2)c(OC)c1OC`, for which the max response was 4.43% (inactive).
As to `CN(C)c1ccnc2sc3c(=O)n(N4CCCCCC4)cnc3c12`, the max response was 4.09% (inactive).
`Cc1c(C(=O)NCc2cccnc2)nn(-c2ccc(Cl)cc2Cl)c1-c1ccc(Cl)cc1`: the max response is -4.76% (inactive).
In the case of `CC(C)=CCc1cc2c(cc1O)OC[C@H]1c3ccc(O)cc3O[C@@H]21`, the max response is -23.2% (inactive).
With `Cn1cc(-c2ccc(F)c(C(F)(F)F)c2)nc1C1CCN(c2ncnc3[nH]ncc23)CC1`, the max response is 1.5% (inactive) and -4.9% (inactive).
Same read-out and setting: the figure for `O=C(O)CCc1nccc2c1[nH]c1ccccc12` is -2.87% (inactive); for `NS(=O)(=O)c1ccc(N2CCN(CC[C@@H]3OCCc4ccccc43)CC2)cc1` it is -0.981% (inactive); for `CC1(C)CC[C@]23CO[C@@]4(CCC5[C@@]6(C)CC[C@H](O[C@@H]7OC[C@H](O[C@@H]8O[C@H](CO)[C@@H](O)[C@H](O)[C@H]8O[C@@H]8OC[C@@H](O)[C@H](O)[C@H]8O)[C@H](O)[C@H]7O)[C@@](C)(CO)C6CC[C@@]5(C)[C@]4(C)CC2=O)[C@@H]3C1` (stereo not given in full) it is -14.1% (inactive).
Still for that read-out and setting: the figure for `Cc1ccc(CNc2ncnc3ccc(-c4ccc(CO)o4)cc23)o1` is -6.8% (inactive); for `C/C(=C/CO)CCC1C(C)CCC2C(C)(C)CCCC12C` (stereo not given) it is 1.98% (inactive).
On the same count and under the same terms, the figure for `C[C@@H]1O[C@@H](O[C@H]2CC[C@@]3(C)C(CC[C@]4(C)C3CC=C3[C@@H]5CC(C)(C)CC[C@]5(C(=O)O[C@@H]5O[C@H](CO)[C@@H](O)[C@H](O)[C@H]5O)CC[C@]34C)[C@]2(C)CO)[C@H](O)[C@H](O[C@@H]2O[C@H](CO)[C@@H](O)[C@H](O)[C@H]2O)[C@H]1O` (stereo not given in full) is -2.37% (inactive).
In the case of `C[C@H](Nc1cc2c(-c3ccc4c(c3)OCO4)noc2cn1)c1ccccc1`, the max response was -4.93% (inactive).
The same measure, in the same setting: the figure for `O=C(N[C@H](Cc1cscn1)C(=O)N[C@@H](CC1CCCCC1)[C@@H](O)[C@@H](O)C1CC1)c1nc2ccccc2[nH]1` is -17.1% (inactive).
The same measure, in the same setting: for `O=C(NCCCc1ccccc1)C1CCC(CNS(=O)(=O)c2cccc3nsnc23)CC1` (stereo not given) the value was -18.1% (inactive); for `CC(C)c1ccc(NC(=O)Cn2cnc3c2c(=O)n(C)c(=O)n3C)cc1`, -6.55% (inactive); for `C=C1C(=O)OC[C@@H]1C/C=C(\C)CC1CC(C)C(=O)O1` (stereo not given in full), -3.27% (inactive).
